Screens (PubChem)
JMJD2E inh = inhibitors of human JMJD2E histone demethylase. AID 2147. Potency, µM (top dose mostly 57.1 µM), for inactives: top-dose activity change, negative = inhibition, usual class: inhibitors. JMJD2E catalytic domain, FDH-coupled NADH fluorescence (FDH is formaldehyde dehydrogenase). 230,000 compounds, 1.6% hits. B2RXH2; active = well fitted inhibition curve with a large enough effect, not every such curve was filed as active; inconclusive = small, poorly fitted or top-dose-only effect, or another doubt; inactive = no such curve, though single readings can be large or run the other way;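 also: potency is read from the fitted curve at half-maximal effect; 0% = wells with enzyme and -100% = buffer wells without enzyme; nearly all actives have a fitted effect of over 50% in size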
Target sequence (B2RXH2 1-337 limits assumed): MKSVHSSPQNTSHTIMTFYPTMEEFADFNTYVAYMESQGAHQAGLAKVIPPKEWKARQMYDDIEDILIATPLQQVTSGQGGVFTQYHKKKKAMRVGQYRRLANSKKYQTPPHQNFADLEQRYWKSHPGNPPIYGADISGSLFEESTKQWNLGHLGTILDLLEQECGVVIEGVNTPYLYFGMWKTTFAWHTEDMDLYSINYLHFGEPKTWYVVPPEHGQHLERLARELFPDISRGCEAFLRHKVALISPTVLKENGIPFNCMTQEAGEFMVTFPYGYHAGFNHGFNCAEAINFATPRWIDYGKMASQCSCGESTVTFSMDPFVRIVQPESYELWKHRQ
HttQ103 aggreg = reduces HttQ103-GFP aggregates in PC12 cells; PC12 HttQ103-GFP aggregates, Acumen cytometry, 40 h; Potency, µM (highest dose often 46.1 µM), for the others: at the top dose activity change, negative = inhibition, hits mostly inhibitors; 220,000 compounds, 1.1% hits; also: potency is read from the fitted curve at half-maximal effect; % is scaled to controls: 0 for no effect and ±100 for the full control effect; nearly all actives have a fitted effect of over 60% in size
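Multiplexed with ATP-based cell death, this channel scores GFP aggregates in PC12 cells expressing inducible HTTex1-Q103-GFP. Induction used 100 nM tebufenozide; compounds were tested in concentration series.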
VDR inh = vitamin D3 receptor (human) inhibition | P11473 | VDR-SRC2-3 peptide fluorescence polarization, 2 h | Potency, µM, without a hit: max response, negative = inhibition, most hits filed as inhibitors | 400,000 compounds, 0.93% hits; also: potency is read from the fitted curve at half-maximal effect; % is scaled to controls: 0 for no effect and ±100 for the full control effect
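Compounds are added to VDR with labelled SRC2-3 coactivator peptide and held 2 h at room temperature. Inhibition of the VDR–peptide interaction is then read as a change in fluorescence polarization.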
GoLoco inh red = blocks human Gai1 binding to RGS12 GoLoco peptide, red readout; P63096; Gai1:RGS12 GoLoco peptide FP, rhodamine, 10 min; Potency, µM (doses to about 61.6 µM), for the others: at the highest dose activity, negative = inhibition, usual class: inhibitors; 230,000 compounds, 0.44% hits; AID 880; active = well fitted inhibition curve with a large enough effect, not every such curve was filed as active; inactive = no such curve, though single readings can be large or run the other way; also: potency is read from the fitted curve at half-maximal effect; % is scaled to controls: 0 for no effect and ±100 for the full control effect; nearly all actives have a fitted effect of over 30% in size
Target sequence (P63096 whole entry, looked up): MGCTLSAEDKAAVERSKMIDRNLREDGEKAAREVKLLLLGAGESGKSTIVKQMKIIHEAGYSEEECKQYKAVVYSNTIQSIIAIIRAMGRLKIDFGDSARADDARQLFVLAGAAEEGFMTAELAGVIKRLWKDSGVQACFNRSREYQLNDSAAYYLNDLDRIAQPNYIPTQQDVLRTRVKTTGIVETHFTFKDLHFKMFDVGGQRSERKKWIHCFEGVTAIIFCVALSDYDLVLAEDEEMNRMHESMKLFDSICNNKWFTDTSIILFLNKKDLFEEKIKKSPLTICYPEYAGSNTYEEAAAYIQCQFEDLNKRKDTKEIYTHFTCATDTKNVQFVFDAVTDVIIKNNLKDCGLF
HTT cytoprotect = protects HTT-Q103 PC12 cells, measured by ATP | PC12 HTT-Q103 induced, cytoprotection, ATP luminescence, 40 h | Potency, µM (titrated, usually from 56.4 µM), for inactives: cytoprotection (ATP increase), most hits filed as activators | 230,000 compounds, 0.14% hits; also: potency is read from the fitted curve at half-maximal effect; % of control where 0% means no effect; nearly all actives have a fitted effect of over 45% in size
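Readout: ATPlite luminescence (ATP level). Model: stable PC12, inducible Htt exon1 Q103-GFP. Inducer: tebufenozide, 100 nM final. Compounds: dose series. No G418 in medium.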
FBPA coupling cs = inhibits coupling enzyme system, counter-screen for aldolase hits; coupling enzyme system counterscreen, AmpLite Red fluorescence; activity change, negative = inhibition, % at 58.2 µM, hits read low; 290,000 compounds, 0.67% hits; in the data active = activity change below about -30%; also: % is scaled to controls: 0 for no effect and ±100 for the full control effect
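Counterscreen of the coupled detection system alone, without aldolase: glyceraldehyde-3-phosphate coupling enzymes plus AmpLite Red readout. Compounds at 57.5 uM final, 10 min RT preincubation, 20 min RT reaction, fluorescence 525/598 nm.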
An asterisk follows results filed as active; ? = inconclusive; . = no result given; ! = a repeat was not active; [ ] = dose if it differs, or a comment. Shown are actives, neighbours in structure and some others; about 2.3% of the full set was active somewhere. Unless noted, calls follow the shape of the dose curve; as a rule, active = well fitted curve in the direction sought with a large enough effect; inconclusive = small, poorly fitted or top-dose-only effect, or another doubt; inactive = no such curve, though single readings can be large; an effect the other way counts as inactive or inconclusive.

SMILES	JMJD2E inh	HttQ103 aggreg	VDR inh	GoLoco inh red	HTT cytoprotect	FBPA coupling cs
C=CCCCCCCCCCCCc1ccco1	-3%	.	25µM*	-15%	.	6
COC(=O)c1ccc(NC(=O)c2cc3cc(C)ccc3n2C)cc1	.	.	-4%	.	.	.
O=c1oc2ccccc2cc1-c1nc(-c2cccs2)no1	.	.	6%	.	.	.
CC(=C(CCOP(=O)(O)O)SC(=O)c1ccccc1)N(C=O)Cc1cnc(C)nc1N	-11%	3%[20.6 µM]	-2%	-5%	0%[40.3 µM]	0
COc1ccccc1CNC(=S)NCCc1ccccc1	4%	-4%	-19%	11%	3.2µM*	0
CCOc1ccc(NC(=O)CN2CCCN(Cc3cc(C)ccc3C)S2(=O)=O)cc1	.	.	2%	.	.	.
O=C1C=C(Nc2cccc3cccnc23)c2ccccc2C1=O	.	.	?	.	.	-65*
Clc1ccc(/C(Cc2nc3ccccc3[nH]2)=N\Nc2ccccc2)cc1	22µM*	-25%[9.22 µM]	-24%	-30%	-48%[10 µM]	2
Cc1ccc(/C=C2/SC(=S)N(C3CCCCC3)C2=O)o1	.	.	-7%	.	.	-6
Cc1ccc(NC(=O)c2cccn2-c2nnc(N3CCCCC3)s2)cc1Cl	.	.	10%	.	.	.
CCCCn1c(NS(=O)(=O)c2ccc(C)cc2)c(S(=O)(=O)c2ccccc2)c2nc3ccccc3nc21	?	10%	?	.	-13%[10 µM]	-53*
CCOC(=O)c1ccc(CN(Cc2ccccc2C)S(=O)(=O)c2ccc(F)c(C(=O)Nc3cccc(OC)c3)c2)cc1	.	.	4%	.	.	.
O=C(CSc1ncccn1)N/N=C/c1cccc(OC2CSC2)c1	4%	-2%	-7%	-3%	-41%	-3
O=C(Cn1c(C(=O)c2ccccc2)nc2ccccc21)c1ccc(Cl)cc1	.	.	6%	.	.	.
CC(C)=CCC/C(C)=C/CNC(=O)C[C@H]1C[C@H](C(=O)N2CCCCC2)[C@@]2(CCc3ccccc3)c3[nH]c4cc(CCC(=O)N(C)C)ccc4c3CCN2C1=O	.	.	3%	.	.	.
COc1cc(N=c2ssnc2Cl)cc(OC)c1	20µM*	10µM*	20µM*	16µM*	12%	-12
Cc1cc(C)cc(C(=O)Nc2cccc(NC(=O)c3ccco3)c2)c1	.	.	11%	.	.	.
Cc1cc(C(=O)CSc2nc3ccc(Cl)cc3[nH]2)c(C)n1CC1CCCO1 (centres undefined)	1%	3.2µM*	30%	13%	-130%	1
NC(=O)CS(=O)C[C@H](N)C(=O)O (some centres undefined)	.	.	.	-19%[14.2 µM]	0%[10 µM]	.
CS(=O)(=O)N(CC(=O)NCCSc1ccccc1)c1cc(C(F)(F)F)ccc1Cl	.	.	4%	.	.	.
CCCC[C@@H]1C[C@H]1C(NC(=O)Cc1ccccc1)c1ccc(-c2ccccc2)cc1 (some centres undefined)	2%	.	.	9%	-14%	1
O=Cc1ccc(Sc2nnc(-c3ccccc3)o2)c([N+](=O)[O-])c1	0%	?	79µM*	-9%	-10%	-14
Cc1ccc(NC(=O)c2cncc(Br)c2)cc1S(=O)(=O)N(C)C	-4%	?	45µM*	0%	-3%[10 µM]	-2
Cc1cccc(C#Cc2ccccc2)n1	13µM*!	.	-7%	5%	-131%	0
CCCCCc1c2c(cc(O)c1C(=O)O)OC(=O)c1cc(C(=O)CCCC)c(OC)cc1O2	9%	.	79µM*	3%	?	16
SMILES	JMJD2E inh	HttQ103 aggreg	VDR inh	GoLoco inh red	HTT cytoprotect	FBPA coupling cs
O=C(Nc1ccc2c(c1)CCC2)C1CCN(c2c3c(nc4ncnn24)CCC3)CC1	7%	11µM*	?	5%	5%[10 µM]	-2
CC(=O)Nc1c(Br)cc2c(c1Br)Cc1cc([N+](=O)[O-])ccc1-2	.	.	-3%	.	.	.
O=C1C2C3C=CC(C3=C(c3ccccc3)c3ccccc3)C2C(=O)N1Cc1ccccc1 (centres undefined)	3%	1%[9.22 µM]	-5%	14µM*	20%	0
Cc1ccc(C)c(S(=O)(=O)N2CCN(C(=O)Cc3sc(C)nc3-c3ccc(F)cc3)CC2)c1	.	.	7%	.	.	.
COc1ccc(OC)c(C2C(C(=O)O)c3ccccc3C(=O)N2C)c1 (centres undefined)	3%	5%	-3%	.	5%	1
COc1ccccc1C(=O)NC1CCN(C(=O)Nc2ccc(F)cc2)CC1	.	.	9%	.	.	2
CCCn1c(SCC(=O)Nc2ccccc2Oc2ccccc2)n[nH]c1=O	-3%	5%	-10%	15%	4%[10 µM]	-1
N#Cc1cc(Oc2cccc3cccnc23)c(-n2nnc3ccccc32)cc1C#N	32µM*	-7%	?	.	-11%	-21
O=C(CSc1ccccn1)N/N=C/c1ccccc1[N+](=O)[O-]	1%	-12%	-7%	0%	22%[10 µM]	1
O=C(Nc1cccc2ccccc12)OCc1ccccc1	.	.	-5%	.	.	.
CC(C)C(C(=O)O)N1C(=O)/C(=C/c2ccc(Br)cc2)SC1=S (centres undefined)	.	.	5µM*	.	.	10
CC[N+]1=C(C)C(C)(C)c2cc(C)ccc21	-14%	2.5µM*	7%	-39%	-112%	4
CC(C)(C)C(=O)[C@@H]1[C@@H]2C(=O)N(Cc3ccccc3)C(=O)[C@@H]2[C@H]2c3ccccc3C=CN12	-26%	9%[9.22 µM]	.	43%	1%	-12
CCC1=NNc2cccc3c(OC)ccc1c23	5µM*	0%[9.22 µM]	.	18µM*	-2%	-26
Cc1cc(Nc2cccc([N+](=O)[O-])c2)n2c(nc3ccccc32)c1C#N	-24%	2.8µM*	-1%	4%	-2%[10 µM]	1
COc1ccc(NC(=O)CN(C)S(=O)(=O)c2ccc3[nH]c(=O)oc3c2)cc1	.	.	-12%	.	.	7
CCCCC(CC)C1OCC(C[N+]2(C)CCOCC2)O1 (centres undefined)	-12%	2%	-7%	10µM*	-3%[10 µM]	2
O=C(CC(NCc1cccnc1)C(=O)O)Nc1ccc(F)cc1 (centres undefined)	.	.	-12%	.	.	.
CCc1ccc(CN2CCN(C(=O)c3cccc(OC)c3OC)CC2)cc1	-10%	7.9µM*	?	-17%	5%[10 µM]	3
CN(C)C(=O)c1ccc(-c2nccc(Nc3ccc(F)cc3)n2)cc1	.	.	50µM*	11%	-29%	-2
O=c1c2ccccc2nc(N/N=C/c2c(O)ccc3ccccc23)n1O	11µM*	?	10%	9%	-87%[10 µM]	-22
